Test results: the supplement of paper PMC7411054
Where a name gives a salt, the structure may show the parent alone.

Legend:
Conditions in all cases: treatment time: 24 h
A549-ACTB-RAB5A [1] = assay: lowest phenotypically active concentration; higher = less potent
Method in brief: (§1)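 Each of fifteen gene-edited A549, HepG2 and WPMY1 reporter lines, marked with BFP for segmentation and GFP and RFP/FusionRed, was treated in four wells at 0.3, 1, 3 or 9 µM for 24 h prior to live imaging. Normalisation of per-well live-cell features used solvent control wells. Deviation needed ≥3 of 4 wells beyond the 95th percentile of control Euclidean distances, and reproducibility needed a median replicate Pearson correlation above the 95th percentile of non-replicates. Both were required for phenotypic activity.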

A549-GM130-SQSTM1 [2] = assay: as above
Method in brief: as §1

A549-TP53BP1-CLTA [3] = assay: as above
Method in brief: as §1

HepG2-GM130-SQSTM1 [4] = assay: as above
Method in brief: as §1

HepG2-TUBA1B-RELA [5] = assay: as above
Method in brief: as §1

A549-ACTB-RAB5A [6] = assay: phenotypically active (imaging signature differs from DMSO and reproducible) at any of 0.3-9 uM (binary (1 = active, 0 = inactive)); higher = active
Method in brief: as §1

A549-CANX-COX4 = assay: as above
Method in brief: as §1

A549-GM130-SQSTM1 [7] = assay: as above
Method in brief: as §1

A549-TP53BP1-CLTA [8] = assay: as above
Method in brief: as §1

A549-TUBA1B-RELA = assay: as above
Method in brief: as §1

HepG2-ACTB-RAB5A = assay: as above
Method in brief: as §1

HepG2-CANX-COX4 = assay: as above
Method in brief: as §1

HepG2-GM130-SQSTM1 [9] = assay: as above
Method in brief: as §1

HepG2-TP53BP1-CLTA = assay: as above
Method in brief: as §1

HepG2-TUBA1B-RELA [10] = assay: as above
Method in brief: as §1

WPMY1-ACTB-RAB5A = assay: as above
Method in brief: as §1

WPMY1-CANX-COX4 = assay: as above
Method in brief: as §1

WPMY1-GM130-SQSTM1 = assay: as above
Method in brief: as §1

WPMY1-TP53BP1-CLTA = assay: as above
Method in brief: as §1

WPMY1-TUBA1B-RELA = assay: as above
Method in brief: as §1

Structure (SMILES)	lowest phenotypically active concentration (A549-ACTB-RAB5A [1]) [µM]	lowest phenotypically active concentration (A549-GM130-SQSTM1 [2]) [µM]	lowest phenotypically active concentration (A549-TP53BP1-CLTA [3]) [µM]	lowest phenotypically active concentration (HepG2-GM130-SQSTM1 [4]) [µM]	lowest phenotypically active concentration (HepG2-TUBA1B-RELA [5]) [µM]	phenotypically active (A549-ACTB-RAB5A [6])	phenotypically active (A549-CANX-COX4)	phenotypically active (A549-GM130-SQSTM1 [7])	phenotypically active (A549-TP53BP1-CLTA [8])	phenotypically active (A549-TUBA1B-RELA)	phenotypically active (HepG2-ACTB-RAB5A)	phenotypically active (HepG2-CANX-COX4)	phenotypically active (HepG2-GM130-SQSTM1 [9])	phenotypically active (HepG2-TP53BP1-CLTA)	phenotypically active (HepG2-TUBA1B-RELA [10])	phenotypically active (WPMY1-ACTB-RAB5A)	phenotypically active (WPMY1-CANX-COX4)	phenotypically active (WPMY1-GM130-SQSTM1)	phenotypically active (WPMY1-TP53BP1-CLTA)	phenotypically active (WPMY1-TUBA1B-RELA)
C=C1[C@@H](C)[C@H]2[C@H](Cc3ccccc3)NC(=O)[C@]23OC(=O)C=C[C@H](O)CCC[C@@H](C)CC=C[C@H]3[C@@H]1O [Cytochalasin B]	≤ 0.3	1	3	1	3	1 (active)	1 (active)	1 (active)	1 (active)	1 (active)	1 (active)	1 (active)	1 (active)	1 (active)	1 (active)	1 (active)	1 (active)	1 (active)	1 (active)	1 (active)
C[C@@]12C(=O)OC(=O)[C@]1(C)[C@H]1CC[C@@H]2O1 [Cantharidin]	3	3	3	9	3	1 (active)	1 (active)	1 (active)	1 (active)	0 (inactive)	1 (active)	1 (active)	1 (active)	1 (active)	1 (active)	1 (active)	1 (active)	1 (active)	1 (active)	1 (active)
CC[C@]12C=CCN3CC[C@]4(C(=C(C(=O)OC)C1)Nc1ccccc14)[C@@H]32 [Tabersonine dichlorhydrate]	9	9		9	9	1 (active)	1 (active)	1 (active)	0 (inactive)	1 (active)	1 (active)	1 (active)	1 (active)	1 (active)	1 (active)	1 (active)	1 (active)	1 (active)	1 (active)	1 (active)
CC[C@H]1CN2CCc3cc(OC)c(OC)cc3[C@@H]2C[C@@H]1C[C@H]1NCCc2cc(OC)c(OC)cc21 [emetine]	≤ 0.3	≤ 0.3	≤ 0.3	≤ 0.3	≤ 0.3	1 (active)	1 (active)	1 (active)	1 (active)	1 (active)	1 (active)	1 (active)	1 (active)	1 (active)	1 (active)	1 (active)	1 (active)	1 (active)	1 (active)	1 (active)
O=C(NCCN1CCC2(CC1)C(=O)NCN2c1cccc(F)c1)c1ccc(F)c(F)c1 [ML 298 hydrochloride]	3	9	9	9	9	1 (active)	1 (active)	1 (active)	1 (active)	1 (active)	1 (active)	0 (inactive)	1 (active)	1 (active)	1 (active)	1 (active)	1 (active)	1 (active)	0 (inactive)	1 (active)
Cc1sc2c(c1C)C(c1ccc(Cl)cc1)=N[C@@H](CC(N)=O)c1nnc(C)n1-2	≤ 0.3	≤ 0.3	≤ 0.3	≤ 0.3	≤ 0.3	1 (active)	1 (active)	1 (active)	1 (active)	1 (active)	1 (active)	1 (active)	1 (active)	1 (active)	1 (active)	1 (active)	1 (active)	1 (active)	1 (active)	1 (active)
CC[C@@H](C)C(=O)O[C@H]1[C@H](O)[C@H]2[C@@H](CN3C[C@@H](C)CC[C@H]3[C@@]2(C)O)C2C[C@]34O[C@]5(O)[C@@H](OC(=O)[C@](C)(O)CC)CC[C@@]3(C)[C@@H]5[C@@H](OC(C)=O)[C@@H](OC(C)=O)[C@H]4[C@@]21O (stereo not given in full) [Protoveratrine A]		3				0 (inactive)	0 (inactive)	1 (active)	0 (inactive)	0 (inactive)	0 (inactive)	0 (inactive)	0 (inactive)	0 (inactive)	0 (inactive)	0 (inactive)	0 (inactive)	0 (inactive)	0 (inactive)	0 (inactive)
COC1=CC(C)=C[C@@H](C)[C@@H](O)[C@@H](C)CC(C)=CC=C[C@H](OC)[C@@H]([C@@H](C)[C@@H](O)[C@H](C)[C@@]2(O)C[C@@H](O)[C@H](C)[C@@H](C(C)C)O2)OC1=O [Bafilomycin A1]	≤ 0.3	≤ 0.3	3	3	3	1 (active)	1 (active)	1 (active)	1 (active)	1 (active)	1 (active)	1 (active)	1 (active)	1 (active)	1 (active)	1 (active)	1 (active)	1 (active)	1 (active)	1 (active)
CN1C[C@H](CO)C=C2c3cccc4[nH]cc(c34)C[C@H]21 [Lysergol]						0 (inactive)	0 (inactive)	0 (inactive)	0 (inactive)	0 (inactive)	0 (inactive)	0 (inactive)	0 (inactive)	0 (inactive)	0 (inactive)	0 (inactive)	0 (inactive)	1 (active)	0 (inactive)	0 (inactive)
CCC(=O)C(CC(C)N(C)C)(c1ccccc1)c1ccccc1 (stereo not given) [methadone]						0 (inactive)	0 (inactive)	0 (inactive)		0 (inactive)	0 (inactive)	0 (inactive)	0 (inactive)		0 (inactive)	0 (inactive)	0 (inactive)	0 (inactive)		0 (inactive)
C[N+]12CCC(CC1)C(OC(=O)C(O)(c1ccccc1)c1ccccc1)C2 (stereo not given) [clidinium]							0 (inactive)		0 (inactive)		0 (inactive)	0 (inactive)	0 (inactive)	0 (inactive)	0 (inactive)	0 (inactive)	0 (inactive)	0 (inactive)	0 (inactive)	0 (inactive)
CC(C)C[C@H]1C(=O)N2CCC[C@H]2[C@]2(O)O[C@](NC(=O)[C@@H]3C=C4c5cccc6[nH]c(Br)c(c56)C[C@H]4N(C)C3)(C(C)C)C(=O)N12 [bromocriptine]			9	9	9		0 (inactive)		1 (active)		1 (active)	1 (active)	1 (active)	1 (active)	1 (active)	0 (inactive)	0 (inactive)	1 (active)	1 (active)	0 (inactive)
N#Cc1c(Oc2cccc(OS(=O)(=O)CCCC(F)(F)F)c2)cccc1C(F)(F)F				9		0 (inactive)	0 (inactive)	0 (inactive)	0 (inactive)	0 (inactive)	0 (inactive)	0 (inactive)	1 (active)	0 (inactive)	0 (inactive)	0 (inactive)	0 (inactive)	0 (inactive)	0 (inactive)	0 (inactive)
CCC(=O)O[C@](Cc1ccccc1)(c1ccccc1)[C@H](C)CN(C)C [propoxyphene]							0 (inactive)		0 (inactive)		0 (inactive)	0 (inactive)	0 (inactive)	0 (inactive)	0 (inactive)	0 (inactive)	0 (inactive)	0 (inactive)	0 (inactive)	0 (inactive)
O=C1C=C2C=C[C@@H]3C[C@@]2(O1)[C@H]1CCCCN31 [Securinine]				9		0 (inactive)	0 (inactive)	0 (inactive)	0 (inactive)	0 (inactive)	0 (inactive)	0 (inactive)	1 (active)	0 (inactive)	0 (inactive)	0 (inactive)	0 (inactive)	0 (inactive)	0 (inactive)	1 (active)
C[C@]12CC[C@H](O)C[C@H]1CC[C@@H]1[C@@H]2CC[C@]2(C)[C@@H](C3=CC(=O)OC3)CC[C@]12O [Digitoxigenin]			≤ 0.3	≤ 0.3	≤ 0.3		1 (active)		1 (active)		1 (active)	1 (active)	1 (active)	1 (active)	1 (active)	1 (active)	1 (active)	1 (active)	1 (active)	1 (active)
O=C1CCCN1CC#CCN1CCCC1 [Oxotremorine sesquifumarate]							0 (inactive)		0 (inactive)		0 (inactive)	0 (inactive)	0 (inactive)	0 (inactive)	0 (inactive)	0 (inactive)	0 (inactive)	0 (inactive)	0 (inactive)	0 (inactive)
C[C@H](N)Cc1ccccc1 [dextroamphetamine]	3	3				1 (active)	0 (inactive)	1 (active)		1 (active)	0 (inactive)	0 (inactive)	0 (inactive)		0 (inactive)	0 (inactive)	0 (inactive)	0 (inactive)		0 (inactive)
C/C=C(/C)C(=O)O[C@H]1CC[C@@]2(C)[C@@H]3CC[C@H]4[C@]5(O)C[C@H](O)[C@@]6(O)[C@@H](CN7C[C@@H](C)CC[C@H]7[C@@]6(C)O)[C@]5(O)C[C@@]42O[C@]13O [Veratrine]					9	0 (inactive)	0 (inactive)	0 (inactive)	0 (inactive)	0 (inactive)	0 (inactive)	0 (inactive)	0 (inactive)	0 (inactive)	1 (active)	0 (inactive)	0 (inactive)	0 (inactive)	0 (inactive)	0 (inactive)
